Screening results (PubChem)
CYP2C19 inh: human CYP2C19 inhibition | P33261 | inhibition, % at 5 µM | CYP2C19 Supersomes, luciferin-H EGE luminescence, 30 min | actives 21% (n = 96,000);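 active = CYP2C19 inhibition above a set limit at 5 µM in the primary screen, cut at about 50% in these data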;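 also: plate controls were negative control wells for no effect and 2.5 mM tranylcypromine positive control for full effect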
CD11b adhes inh: inhibitors of human CD11b/CD18 binding to fibrinogen. inhibition, % at 10 µM. K562 CD11b/CD18 adhesion to fibrinogen, ATPlite luminescence; Mn2+ added to activate the integrin. actives 0.54% (n = 93,000);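 active = primary inhibition of 50% or more at 10 µM, then 40% or more on retest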
Target sequence (P05107 whole entry, looked up, other chains not shown): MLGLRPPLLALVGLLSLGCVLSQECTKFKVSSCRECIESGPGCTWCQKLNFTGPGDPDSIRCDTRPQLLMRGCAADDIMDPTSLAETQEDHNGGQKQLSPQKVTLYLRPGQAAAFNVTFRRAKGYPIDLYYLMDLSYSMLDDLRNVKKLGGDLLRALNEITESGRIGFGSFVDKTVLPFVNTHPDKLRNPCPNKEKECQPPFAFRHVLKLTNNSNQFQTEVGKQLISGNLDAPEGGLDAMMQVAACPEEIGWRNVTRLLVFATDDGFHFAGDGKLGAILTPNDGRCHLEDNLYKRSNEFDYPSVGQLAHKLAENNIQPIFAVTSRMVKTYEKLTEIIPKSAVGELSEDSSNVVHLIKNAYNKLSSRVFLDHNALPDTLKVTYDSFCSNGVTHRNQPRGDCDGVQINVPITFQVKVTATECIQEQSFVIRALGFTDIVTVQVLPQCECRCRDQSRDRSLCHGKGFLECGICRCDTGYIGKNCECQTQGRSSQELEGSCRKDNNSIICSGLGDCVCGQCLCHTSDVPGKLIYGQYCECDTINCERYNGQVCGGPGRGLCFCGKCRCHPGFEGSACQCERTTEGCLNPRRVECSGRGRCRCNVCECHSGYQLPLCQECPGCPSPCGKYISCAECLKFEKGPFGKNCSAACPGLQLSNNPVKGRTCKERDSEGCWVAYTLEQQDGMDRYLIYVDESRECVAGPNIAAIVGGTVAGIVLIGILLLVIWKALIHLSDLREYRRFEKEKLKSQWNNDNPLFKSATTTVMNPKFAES
CYP2C9 activ: CYP2C9 (human) activation | P11712 | activation factor at 5 µM | actives 1.4% (n = 96,000) | recombinant CYP2C9, luciferin-H conversion, luminescence; hits give high values; factor 1 = untreated enzyme, 0 = blocked;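 active = activation factor of 2 or more for CYP2C9 at a 5 µM dose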;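 also: 0 = sulfaphenazole-blocked wells and 1 = vehicle-only wells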
CYP2C9 inhib: inhibitors of human CYP2C9; inhibition, % at 5 µM; CYP2C9 Supersomes, luciferin-H conversion, luminescence; actives 20% (n = 96,000); P11712;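 active = blocking of liver enzyme CYP2C9 beyond about 50% at 5 µM, limit read from the data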
Mac1 fbg enh: enhancers of human CD11b/CD18 binding to fibrinogen; P05107+P11215; actives 0.07% (n = 93,000); K562 CD11b/CD18 adhesion to fibrinogen, ATPlite luminescence; activation, % at 10 µM;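 active = 10 µM primary screen giving 50% or more activity, confirmed by 40% or more on retest at that dose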
CYP2C19 act: increases human CYP2C19 enzyme activity. P33261. recombinant CYP2C19, luciferin-H EGE luminescence; hits give high values; 0 = fully inhibited enzyme, 1 = untreated enzyme. activation factor at 5 µM. 96,000 tested, under 10 active;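 active = activation factor of at least 2 at 5 µM in the primary screen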;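 also: 0 = wells with 2.5 mM tranylcypromine and 1 = vehicle-only wells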
* hit, by the source's call; · = no result shown. A selection: hits, their analogues and other compounds. The true share with any hit is near 28%.

SMILES	CYP2C19 inh	CD11b adhes inh	CYP2C9 activ	CYP2C9 inhib	Mac1 fbg enh	CYP2C19 act
CCOC(=O)CSc1nc(CC)nc2ccccc12	45.0	-2.1	0.8	16.7	-1.2	0.6
COc1ccc(CNC(=O)COC(=O)c2cccnc2Nc2cccc(C(F)(F)F)c2)cc1	-29.6	-18.6	0.5	49.1	-3.7	1.3
Cn1c(=O)[nH]c(=O)c2c1nc(NCc1ccccc1)n2CCCc1ccccc1	32.2	2.5	0.6	37.7	-1.7	0.7
COc1ccc(CCNC(=O)CSc2nc(N)c3c(C)c(C)oc3n2)cc1OC	62.4*	3.7	0.6	40.2	-3.0	0.4
Cc1nn(C)c(C)c1S(=O)(=O)N1CCC(C(=O)NCCC2=CCCCC2)CC1	-16.3	2.3	2.1*	-110.1	-1.4	1.2
CCOC(=O)c1c(N)sc2c1CCCC2	8.2	9.4	1.1	-5.3	-4.7	0.9
CCOC(=O)C1=C(C)OC(N)=C(C#N)C1c1cc(Cl)c(OCC(N)=O)c(OC)c1 (centres undefined)	40.9	1.1	0.1	89.4*	-3.8	0.6
CN(C)S(=O)(=O)N(CC(=O)Nc1ccc(F)c(F)c1)c1ccccc1	27.6	10.1	0.4	56.1*	-4.6	0.7
CCN(CC)CCCNC(=O)C1CCC(=O)N(c2ccc(OC)cc2)C1c1ccc(F)cc1 (centres undefined)	-20.7	·	1.2	-19.5	·	1.2
Cc1cc(C)nc(-n2nc(C)cc2NC(=O)COC(=O)CCC(=O)c2cccs2)n1	32.2	6.3	0.5	49.8	-3.3	0.7
O=c1c2ccccc2sn1-c1ccc(S(=O)(=O)N2CCCC2)cc1	14.6	·	0.2	75.3*	·	0.9
O=C(Cc1csc(Nc2nc(=S)[nH]c3ccccc23)n1)NCc1ccccc1Cl	34.8	·	0.2	82.6*	·	0.7
O=C(O)C1C2C=CC(C2)C1C(=O)NCCCn1ccnc1 (centres undefined)	87.7*	-3.0	0.3	67.1*	2.0	0.1
Cc1nc(SCc2ccc(Br)cc2)[nH]c(=O)c1C	47.1	-19.2	0.7	31.9	0.7	0.5
CC1Cc2ccccc2N1C(=O)CSc1nc(-c2ccco2)cc(C(F)(F)F)n1 (centres undefined)	1.7	-2.0	0.9	7.9	-4.1	1
O=C(Nc1ncc2c(n1)-c1ccccc1OC2)c1ccc(Cl)cc1Cl	22.0	3.6	1	0.2	8.2	0.8
COc1ccc(C2=NN(C(=O)c3cccs3)C(c3ccc(OC)cc3)C2)cc1 (centres undefined)	·	7.5	·	·	3.4	·
CCn1c(SCC(=O)c2ccc(NS(=O)(=O)c3ccccc3)cc2)nnc1-c1cccs1	22.1	-2.2	0.1	94.0*	0.5	0.8
Cc1ccccc1Sc1ncnc2onc(C)c12	96.2*	-19.6	0.5	48.8	-3.3	0
COc1ccc(CCN2C(=O)C(O)=C(C(=O)c3ccco3)C2c2cccs2)cc1OC (centres undefined)	1.2	·	0.5	53.2*	·	1
COc1ccc(-c2csc(N(CCCN3CCOCC3)C(=O)c3ccco3)n2)cc1	20.5	8.5	0.6	41.3	2.1	0.8
Cc1csc(NC(=O)Cc2nn(C)c(=O)c3ccccc23)n1	-7.4	44.7	0.8	16.2	-7.2	1.1
CCOC(=O)N1CCN(S(=O)(=O)c2cc(OCC)ccc2OCC)CC1	58.8*	3.8	0.4	55.4*	-6.2	0.4
Cc1ccccc1NC(=O)C1CCCN1/C=C/C(=O)C(F)(F)F (centres undefined)	·	-2.7	·	·	-2.2	·
O=C(Nc1cccc(F)c1)C1CCN(C(=O)c2ccccc2Cl)CC1	45.3	-7.1	0.6	44.4	0.7	0.5
SMILES	CYP2C19 inh	CD11b adhes inh	CYP2C9 activ	CYP2C9 inhib	Mac1 fbg enh	CYP2C19 act
CCOc1ccc(-c2nnc(N3CCCCC3)c3ccccc23)cc1	38.8	·	0.6	43.5	·	0.6
COc1ccc(-c2nnc(SCC(=O)NCc3ccco3)n2C)cc1	0.0	-4.5	0.9	7.3	-0.9	1
CCS(=O)(=O)N1CCCC(C(=O)NCCc2ccc(OC)c(OC)c2)C1 (centres undefined)	-11.7	12.8	1	1.7	-1.0	1.1
Cc1ccc(S(=O)(=O)N(C)C)cc1NC(=O)CCNC(=O)c1ccccc1Cl	·	-11.8	·	·	-1.7	·
CC1(C)CC(=O)C2=C(C1)Nc1[nH]n(-c3ccccc3)c(=O)c1C2c1ccc2c(c1)OCO2 (centres undefined)	54.6*	-22.7	0.6	43.8	25.8	0.5
Cc1ccccc1NC(=O)c1cc(S(=O)(=O)N2CCOCC2)ccc1F	1.1	1.5	1	4.1	2.0	1
O=C(C(Cl)Cl)N1c2ccccc2OCC1c1ccccc1 (centres undefined)	77.8*	53.9	0.2	75.1*	-6.7	0.2
C=CCNC(=O)c1ccccc1NC(=O)c1ccc(Cl)c(S(=O)(=O)Nc2ccccc2)c1	61.5*	-2.1	0.4	62.0*	1.2	0.4
COCCN(C(=O)CCCC(=O)Nc1ccccn1)C(C(=O)NC1CCCC1)c1ccc(C)cc1 (centres undefined)	46.8	-2.3	0.7	28.3	-1.8	0.5
C=CCn1c(SCC(=O)c2cc(C)n(C(C)COC)c2C)nc2sc(C)c(C)c2c1=O (centres undefined)	88.9*	13.3	0.1	91.3*	1.6	0.1
COc1ccc(-c2nc3cc(NC(=O)Cc4ccc(OC)c(OC)c4)ccc3o2)cc1	57.0*	·	0.4	55.3*	·	0.4
COc1ccc2nc(N3CCC(O)CC3)c(C#N)cc2c1	63.1*	-6.7	0.8	16.4	0.2	0.4
Cc1[nH]nc2c1C(c1ccc(-c3ccccc3C#N)o1)C(C#N)=C(N)O2 (centres undefined)	68.5*	9.2	0.1	92.7*	-5.1	0.3
Cc1ccc(S(=O)(=O)N(Cc2cc3cc4c(cc3[nH]c2=O)OCCO4)CC2CCCO2)cc1 (centres undefined)	20.9	-3.8	0.8	24.5	2.9	0.8
N#CC1=C(N)N(c2ccccc2C#N)C2=C(C(=O)CCC2)C1c1ccsc1 (centres undefined)	43.3	1.9	0.4	62.5*	3.3	0.6
CC(=O)N1CCN(C(=O)CSc2nc3c(cnn3-c3ccccc3)c(=O)[nH]2)CC1	4.1	5.7	0.6	37.9	0.0	1
Cc1cc(OCC(=O)NCCN2CCOCC2)ccc1Br	85.0*	-22.3	1.1	-8.8	2.1	0.2
CCOc1cc(CNc2ccc3c(c2)CCC3)ccc1OC	55.8*	-24.6	0.8	23.4	-3.0	0.4
COc1ccc(S(=O)(=O)N(CCc2ccccc2)CC(=O)O)cc1	52.9*	-42.3	0.4	64.7*	-2.6	0.5
CCCCCC(=O)OC(CN1CCCCC1)CN1CCCC1=O (centres undefined)	2.0	12.8	1	-3.1	-1.3	1
CCOc1ccc(N/C=C/C(=O)c2ccccc2)c([N+](=O)[O-])c1	·	86.9	·	·	-9.7	·
